# Source: article PMC7862700, “An all-to-all approach to the identification of sequence-specific readers for epigenetic DNA modifications on cytosine”
# Assays:
# Assay in all cases: DAPPL (digital affinity profiling via proximity ligation, sequencing); 10 mM Tris-HCl pH 7.5, 50 mM NaCl, 1 mM DTT, 4% glycerol, room temperature, 30 min; GST-TFs on glutathione beads, 16-mer random dsDNA library, 0.1% formaldehyde crosslink after washing; high values mean tight binding
# FLI1 = target: T1, FLI1 (Homo sapiens, UniProt Q01543 1-452); settings: protein: recombinant; tags: N-terminal GST; dsDNA, one strand shown
# T1 sequence: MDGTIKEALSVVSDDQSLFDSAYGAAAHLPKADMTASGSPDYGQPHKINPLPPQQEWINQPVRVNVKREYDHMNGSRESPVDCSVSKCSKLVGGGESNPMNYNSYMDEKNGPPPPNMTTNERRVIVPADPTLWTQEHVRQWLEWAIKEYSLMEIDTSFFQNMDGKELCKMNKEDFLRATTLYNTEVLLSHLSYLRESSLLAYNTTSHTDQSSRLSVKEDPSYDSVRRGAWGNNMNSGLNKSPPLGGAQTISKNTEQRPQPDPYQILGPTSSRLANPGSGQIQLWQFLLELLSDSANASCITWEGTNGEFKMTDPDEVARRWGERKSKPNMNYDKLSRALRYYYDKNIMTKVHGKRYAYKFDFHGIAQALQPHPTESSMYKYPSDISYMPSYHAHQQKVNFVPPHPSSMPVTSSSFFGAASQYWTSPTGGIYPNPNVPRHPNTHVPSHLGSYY
# Summary of the method: (§1)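 Human transcription factors carrying a GST fusion were produced in yeast, bound to glutathione beads, tagged with DNA barcodes and pooled together with a tag-only sample. Each pool was held with 200 nmole of a random double-stranded 16-mer DNA library in Tris/NaCl/DTT/glycerol buffer for 30 min at room temperature, then washed, crosslinked in 0.1% formaldehyde, proximity-ligated with BsaI/T4 ligase (1 h, 37 °C), PCR-amplified and sequenced on an Illumina NextSeq500. Binding signal is the read frequency of each hexamer for a given factor divided by its frequency in the tag-only sample.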
# ELK1 = target: T2, ELK1 (Homo sapiens, UniProt P19419 1-428); settings: protein: recombinant; tags: N-terminal GST; dsDNA, one strand shown
# T2 sequence: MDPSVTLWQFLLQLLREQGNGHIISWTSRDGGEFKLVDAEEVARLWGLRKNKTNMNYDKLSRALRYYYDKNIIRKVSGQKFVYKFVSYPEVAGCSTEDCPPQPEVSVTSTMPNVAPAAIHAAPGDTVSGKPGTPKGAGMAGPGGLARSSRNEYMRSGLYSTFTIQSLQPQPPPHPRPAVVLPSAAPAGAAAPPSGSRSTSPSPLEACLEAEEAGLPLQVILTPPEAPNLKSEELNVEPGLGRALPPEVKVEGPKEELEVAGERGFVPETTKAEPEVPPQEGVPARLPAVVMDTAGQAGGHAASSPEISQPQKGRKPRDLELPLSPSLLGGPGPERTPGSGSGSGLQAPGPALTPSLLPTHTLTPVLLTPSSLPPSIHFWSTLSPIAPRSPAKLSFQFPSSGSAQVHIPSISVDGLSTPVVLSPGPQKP
# Summary of the method: as §1
# GABPA = target: T3, GABPA (Homo sapiens, UniProt Q06546 1-454); settings: protein: recombinant; tags: N-terminal GST; dsDNA, one strand shown
# T3 sequence: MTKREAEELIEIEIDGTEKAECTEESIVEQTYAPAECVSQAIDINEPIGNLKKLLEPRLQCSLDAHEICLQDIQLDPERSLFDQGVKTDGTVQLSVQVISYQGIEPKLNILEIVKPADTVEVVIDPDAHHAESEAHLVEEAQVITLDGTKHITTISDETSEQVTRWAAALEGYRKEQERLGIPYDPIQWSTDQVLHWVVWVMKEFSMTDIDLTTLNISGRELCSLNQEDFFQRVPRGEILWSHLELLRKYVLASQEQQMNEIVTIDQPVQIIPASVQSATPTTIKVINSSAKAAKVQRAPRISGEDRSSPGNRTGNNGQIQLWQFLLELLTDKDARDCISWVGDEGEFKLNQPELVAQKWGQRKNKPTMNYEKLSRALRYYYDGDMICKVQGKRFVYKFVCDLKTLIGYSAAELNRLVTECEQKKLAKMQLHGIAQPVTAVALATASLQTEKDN
# Summary of the method: as §1
# ERG = target: T4, ERG (Homo sapiens, UniProt P11308 1-479); settings: protein: recombinant; tags: N-terminal GST; dsDNA, one strand shown
# T4 sequence: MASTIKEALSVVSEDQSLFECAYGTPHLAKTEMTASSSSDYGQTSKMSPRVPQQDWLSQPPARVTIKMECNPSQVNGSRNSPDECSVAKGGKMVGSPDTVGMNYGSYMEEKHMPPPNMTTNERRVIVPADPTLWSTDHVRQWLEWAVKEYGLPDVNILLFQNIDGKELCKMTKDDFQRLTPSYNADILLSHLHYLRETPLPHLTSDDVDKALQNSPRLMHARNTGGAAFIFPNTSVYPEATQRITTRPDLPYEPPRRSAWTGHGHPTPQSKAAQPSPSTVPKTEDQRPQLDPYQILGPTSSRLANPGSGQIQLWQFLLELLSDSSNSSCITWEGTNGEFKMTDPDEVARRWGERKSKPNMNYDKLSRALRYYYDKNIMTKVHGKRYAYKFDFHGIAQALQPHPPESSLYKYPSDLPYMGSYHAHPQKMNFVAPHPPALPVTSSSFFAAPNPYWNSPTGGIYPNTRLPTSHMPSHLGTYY
# Summary of the method: as §1
# ELF1 = ELF1 (Homo sapiens, UniProt P32519 1-619); settings: protein: recombinant; tags: N-terminal GST; dsDNA, one strand shown
# Summary of the method: as §1
# EHF = target: T5, EHF (Homo sapiens, UniProt Q9NZC4 1-300); settings: protein: recombinant; tags: N-terminal GST; dsDNA, one strand shown
# T5 sequence: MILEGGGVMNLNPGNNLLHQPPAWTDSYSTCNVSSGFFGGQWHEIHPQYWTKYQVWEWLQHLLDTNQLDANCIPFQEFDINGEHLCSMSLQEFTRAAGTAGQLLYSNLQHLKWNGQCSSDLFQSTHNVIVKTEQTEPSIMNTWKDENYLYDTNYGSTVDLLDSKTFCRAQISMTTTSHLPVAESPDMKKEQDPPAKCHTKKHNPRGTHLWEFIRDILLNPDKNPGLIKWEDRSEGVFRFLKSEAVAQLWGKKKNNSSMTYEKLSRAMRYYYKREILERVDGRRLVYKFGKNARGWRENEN
# Summary of the method: as §1
# SPI1 = SPI1 (Homo sapiens, UniProt P17947 1-270); settings: protein: recombinant; tags: N-terminal GST; dsDNA, one strand shown
# Summary of the method: as §1
# SPIB = SPIB (Homo sapiens, UniProt Q01892 1-262); settings: protein: recombinant; tags: N-terminal GST; dsDNA, one strand shown
# Summary of the method: as §1
# ELK3 = target: T6, ELK3 (Homo sapiens, UniProt P41970 1-407); settings: protein: recombinant; tags: N-terminal GST; dsDNA, one strand shown
# T6 sequence: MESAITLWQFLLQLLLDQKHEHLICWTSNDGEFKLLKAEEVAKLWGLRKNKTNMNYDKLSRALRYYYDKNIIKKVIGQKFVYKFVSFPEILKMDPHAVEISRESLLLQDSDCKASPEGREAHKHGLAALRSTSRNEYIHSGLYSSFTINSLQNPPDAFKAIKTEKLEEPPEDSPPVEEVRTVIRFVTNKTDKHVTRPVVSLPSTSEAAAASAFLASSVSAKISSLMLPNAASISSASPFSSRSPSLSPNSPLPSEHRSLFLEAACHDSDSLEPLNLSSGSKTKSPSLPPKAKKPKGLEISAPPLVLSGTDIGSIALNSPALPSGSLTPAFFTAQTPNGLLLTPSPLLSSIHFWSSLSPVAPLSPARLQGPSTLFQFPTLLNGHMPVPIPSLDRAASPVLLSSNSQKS
# Summary of the method: as §1
# FEV = target: T7, FEV (Homo sapiens, UniProt Q99581 1-238); settings: protein: recombinant; tags: N-terminal GST; dsDNA, one strand shown
# T7 sequence: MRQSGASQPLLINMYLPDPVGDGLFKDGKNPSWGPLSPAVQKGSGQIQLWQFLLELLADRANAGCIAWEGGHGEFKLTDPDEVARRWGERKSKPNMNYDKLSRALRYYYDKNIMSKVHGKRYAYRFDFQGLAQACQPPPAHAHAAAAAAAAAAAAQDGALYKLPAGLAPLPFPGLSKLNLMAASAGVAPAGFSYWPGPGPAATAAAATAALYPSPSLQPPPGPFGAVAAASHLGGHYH
# Summary of the method: as §1
# ETV5 = ETV5 (Homo sapiens, UniProt P41161 1-510); settings: protein: recombinant; tags: N-terminal GST; dsDNA, one strand shown
# Summary of the method: as §1
# HSF1 = HSF1 (Homo sapiens, UniProt Q00613 1-529); settings: protein: recombinant; tags: N-terminal GST; chain copies: 3; dsDNA, one strand shown
# Summary of the method: as §1
# SPIC = target: T8, SPIC (Homo sapiens, UniProt Q8N5J4 1-248); settings: protein: recombinant; tags: N-terminal GST; dsDNA, one strand shown
# T8 sequence: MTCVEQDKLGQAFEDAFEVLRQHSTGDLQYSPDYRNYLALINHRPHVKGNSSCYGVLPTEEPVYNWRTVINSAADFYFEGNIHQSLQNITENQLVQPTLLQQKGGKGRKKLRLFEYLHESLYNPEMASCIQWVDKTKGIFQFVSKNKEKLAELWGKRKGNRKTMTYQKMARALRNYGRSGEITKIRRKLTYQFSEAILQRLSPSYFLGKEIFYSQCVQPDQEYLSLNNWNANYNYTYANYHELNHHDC
# Summary of the method: as §1
# ELF4 = ELF4 (Homo sapiens, UniProt Q99607 1-663); settings: protein: recombinant; tags: N-terminal GST; dsDNA, one strand shown
# Summary of the method: as §1
# ELK4 = target: T9, ELK4 (Homo sapiens, UniProt P28324-2 1-405); settings: protein: recombinant; tags: N-terminal GST; dsDNA, one strand shown
# T9 sequence: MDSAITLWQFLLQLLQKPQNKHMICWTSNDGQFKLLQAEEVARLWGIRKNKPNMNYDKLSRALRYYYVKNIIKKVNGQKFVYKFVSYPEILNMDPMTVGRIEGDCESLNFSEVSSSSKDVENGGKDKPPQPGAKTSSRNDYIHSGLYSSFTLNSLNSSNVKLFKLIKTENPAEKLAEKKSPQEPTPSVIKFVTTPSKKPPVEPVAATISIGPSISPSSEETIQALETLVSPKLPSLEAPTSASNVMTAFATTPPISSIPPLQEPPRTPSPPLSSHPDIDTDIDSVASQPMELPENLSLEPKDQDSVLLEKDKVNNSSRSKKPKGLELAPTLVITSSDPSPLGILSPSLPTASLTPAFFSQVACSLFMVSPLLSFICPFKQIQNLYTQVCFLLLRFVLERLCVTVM
# Summary of the method: as §1
# ETV2 = target: T10, ETV2 (Homo sapiens, UniProt O00321 1-342); settings: protein: recombinant; tags: N-terminal GST; dsDNA, one strand shown
# T10 sequence: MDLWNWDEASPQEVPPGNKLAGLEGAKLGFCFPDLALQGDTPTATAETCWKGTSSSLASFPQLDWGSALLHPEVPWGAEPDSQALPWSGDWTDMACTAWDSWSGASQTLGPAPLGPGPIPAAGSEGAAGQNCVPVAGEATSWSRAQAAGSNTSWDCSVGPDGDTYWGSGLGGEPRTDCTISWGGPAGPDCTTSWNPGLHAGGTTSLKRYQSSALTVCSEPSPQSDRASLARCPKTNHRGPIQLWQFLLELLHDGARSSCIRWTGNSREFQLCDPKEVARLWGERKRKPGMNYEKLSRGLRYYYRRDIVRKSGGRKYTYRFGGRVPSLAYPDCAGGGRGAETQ
# Summary of the method: as §1
# ELF3 = target: T11, ELF3 (Homo sapiens, UniProt P78545 1-371); settings: protein: recombinant; tags: N-terminal GST; dsDNA, one strand shown
# T11 sequence: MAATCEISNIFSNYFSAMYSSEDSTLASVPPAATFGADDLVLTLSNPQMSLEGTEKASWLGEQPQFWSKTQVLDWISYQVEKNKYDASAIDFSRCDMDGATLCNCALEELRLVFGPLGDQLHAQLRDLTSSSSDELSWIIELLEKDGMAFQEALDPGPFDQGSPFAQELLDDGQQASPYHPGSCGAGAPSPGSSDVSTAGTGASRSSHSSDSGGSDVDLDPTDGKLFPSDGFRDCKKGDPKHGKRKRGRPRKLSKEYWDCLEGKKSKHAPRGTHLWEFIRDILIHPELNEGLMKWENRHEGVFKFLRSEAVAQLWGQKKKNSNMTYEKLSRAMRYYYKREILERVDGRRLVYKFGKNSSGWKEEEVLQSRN
# Summary of the method: as §1
# CRX = CRX (Homo sapiens, UniProt O43186 1-299); settings: protein: recombinant; tags: N-terminal GST; dsDNA, one strand shown
# Summary of the method: as §1
# ETV1 = ETV1 (Homo sapiens, UniProt P50549 1-477); settings: protein: recombinant; tags: N-terminal GST; dsDNA, one strand shown
# Summary of the method: as §1
# Chain of ELF1 (P32519 whole entry): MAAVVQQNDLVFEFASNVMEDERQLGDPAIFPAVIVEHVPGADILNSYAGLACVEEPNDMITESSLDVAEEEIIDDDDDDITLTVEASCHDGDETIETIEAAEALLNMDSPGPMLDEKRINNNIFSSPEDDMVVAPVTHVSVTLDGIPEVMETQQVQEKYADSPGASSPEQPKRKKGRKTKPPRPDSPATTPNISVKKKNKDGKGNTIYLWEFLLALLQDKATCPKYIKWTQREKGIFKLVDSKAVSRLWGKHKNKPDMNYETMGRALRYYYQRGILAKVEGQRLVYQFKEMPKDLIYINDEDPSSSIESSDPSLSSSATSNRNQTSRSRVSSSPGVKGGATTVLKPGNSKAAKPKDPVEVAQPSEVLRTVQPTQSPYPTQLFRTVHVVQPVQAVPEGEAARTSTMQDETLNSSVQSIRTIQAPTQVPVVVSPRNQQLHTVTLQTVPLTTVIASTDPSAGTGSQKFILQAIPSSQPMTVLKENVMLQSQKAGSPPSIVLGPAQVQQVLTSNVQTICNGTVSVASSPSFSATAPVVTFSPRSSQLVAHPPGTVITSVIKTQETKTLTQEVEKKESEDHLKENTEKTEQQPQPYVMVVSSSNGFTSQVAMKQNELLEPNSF
# Chain of ETV5 (P41161 whole entry): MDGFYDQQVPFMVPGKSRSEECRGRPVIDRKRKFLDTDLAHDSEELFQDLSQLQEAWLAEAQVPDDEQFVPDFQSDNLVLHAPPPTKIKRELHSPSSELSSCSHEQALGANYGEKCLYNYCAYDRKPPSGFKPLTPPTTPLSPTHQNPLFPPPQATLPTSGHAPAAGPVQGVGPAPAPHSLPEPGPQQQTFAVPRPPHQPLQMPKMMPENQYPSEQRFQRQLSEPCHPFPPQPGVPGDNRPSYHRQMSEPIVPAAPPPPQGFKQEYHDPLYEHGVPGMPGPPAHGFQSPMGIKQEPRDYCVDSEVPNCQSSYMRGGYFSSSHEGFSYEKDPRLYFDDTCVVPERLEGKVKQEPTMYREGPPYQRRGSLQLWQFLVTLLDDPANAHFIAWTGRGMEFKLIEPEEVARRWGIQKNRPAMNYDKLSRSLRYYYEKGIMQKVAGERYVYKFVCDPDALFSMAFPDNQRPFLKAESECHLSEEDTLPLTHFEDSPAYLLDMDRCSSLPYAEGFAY
# Chain of ETV1 (P50549 whole entry): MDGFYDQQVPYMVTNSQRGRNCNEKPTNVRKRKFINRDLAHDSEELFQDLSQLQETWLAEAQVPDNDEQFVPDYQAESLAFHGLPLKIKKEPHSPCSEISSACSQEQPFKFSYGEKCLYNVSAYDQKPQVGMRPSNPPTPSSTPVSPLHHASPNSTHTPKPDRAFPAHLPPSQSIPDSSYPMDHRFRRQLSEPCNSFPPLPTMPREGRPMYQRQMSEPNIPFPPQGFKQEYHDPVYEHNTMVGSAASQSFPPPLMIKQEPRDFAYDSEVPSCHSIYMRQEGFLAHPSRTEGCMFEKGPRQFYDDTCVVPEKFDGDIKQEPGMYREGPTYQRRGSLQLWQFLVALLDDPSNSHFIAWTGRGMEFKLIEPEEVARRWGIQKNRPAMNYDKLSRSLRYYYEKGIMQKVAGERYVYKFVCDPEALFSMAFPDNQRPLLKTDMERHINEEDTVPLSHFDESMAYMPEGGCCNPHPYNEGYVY
# Chain of HSF1 (Q00613 whole entry): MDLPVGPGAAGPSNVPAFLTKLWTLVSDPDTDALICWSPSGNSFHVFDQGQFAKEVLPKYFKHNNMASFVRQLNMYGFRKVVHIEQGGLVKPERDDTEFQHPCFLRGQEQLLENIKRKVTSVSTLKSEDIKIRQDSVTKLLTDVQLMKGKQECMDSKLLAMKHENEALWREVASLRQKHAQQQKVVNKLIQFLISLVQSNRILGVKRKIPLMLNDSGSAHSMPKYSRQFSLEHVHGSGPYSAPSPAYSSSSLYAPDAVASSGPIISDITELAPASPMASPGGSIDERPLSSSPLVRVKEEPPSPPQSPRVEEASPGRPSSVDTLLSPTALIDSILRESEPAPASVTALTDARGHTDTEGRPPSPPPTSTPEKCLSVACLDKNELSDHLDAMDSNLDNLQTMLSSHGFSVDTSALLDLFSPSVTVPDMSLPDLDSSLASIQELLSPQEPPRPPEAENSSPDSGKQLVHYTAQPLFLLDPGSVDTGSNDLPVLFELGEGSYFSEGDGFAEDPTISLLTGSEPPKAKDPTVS
# Chain of SPIB (Q01892 whole entry): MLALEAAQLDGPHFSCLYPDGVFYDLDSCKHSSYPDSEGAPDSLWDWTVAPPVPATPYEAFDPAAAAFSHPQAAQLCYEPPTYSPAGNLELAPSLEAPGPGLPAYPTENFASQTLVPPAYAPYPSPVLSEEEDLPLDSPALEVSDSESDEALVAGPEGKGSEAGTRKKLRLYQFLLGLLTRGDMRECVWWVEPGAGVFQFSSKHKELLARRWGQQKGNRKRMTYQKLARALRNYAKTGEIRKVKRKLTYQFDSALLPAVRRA
# Chain of CRX (O43186 whole entry): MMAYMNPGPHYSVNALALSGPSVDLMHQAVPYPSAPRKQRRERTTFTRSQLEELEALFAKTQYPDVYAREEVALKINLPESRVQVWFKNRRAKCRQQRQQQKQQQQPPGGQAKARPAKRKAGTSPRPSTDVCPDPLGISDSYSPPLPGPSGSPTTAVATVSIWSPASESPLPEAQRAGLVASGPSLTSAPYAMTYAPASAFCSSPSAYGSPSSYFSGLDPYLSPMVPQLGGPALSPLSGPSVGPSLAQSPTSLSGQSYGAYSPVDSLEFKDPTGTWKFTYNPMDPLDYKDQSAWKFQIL
# Chain of ELF4 (Q99607 whole entry): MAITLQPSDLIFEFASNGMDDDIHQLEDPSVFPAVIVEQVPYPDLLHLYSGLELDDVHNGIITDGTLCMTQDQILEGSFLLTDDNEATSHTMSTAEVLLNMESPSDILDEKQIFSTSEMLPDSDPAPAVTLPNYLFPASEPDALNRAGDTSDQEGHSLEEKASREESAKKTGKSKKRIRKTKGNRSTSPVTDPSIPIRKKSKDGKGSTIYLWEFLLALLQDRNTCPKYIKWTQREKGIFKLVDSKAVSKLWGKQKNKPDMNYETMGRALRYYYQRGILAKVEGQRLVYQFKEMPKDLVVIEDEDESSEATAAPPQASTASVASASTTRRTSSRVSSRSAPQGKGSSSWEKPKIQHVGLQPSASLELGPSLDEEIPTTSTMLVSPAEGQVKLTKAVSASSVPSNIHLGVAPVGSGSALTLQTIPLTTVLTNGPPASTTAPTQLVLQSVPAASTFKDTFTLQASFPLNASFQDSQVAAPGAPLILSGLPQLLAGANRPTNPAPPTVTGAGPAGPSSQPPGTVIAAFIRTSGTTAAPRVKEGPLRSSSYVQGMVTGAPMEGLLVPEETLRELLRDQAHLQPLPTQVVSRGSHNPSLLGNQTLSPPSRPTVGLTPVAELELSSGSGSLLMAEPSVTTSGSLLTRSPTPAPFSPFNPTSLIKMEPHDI
sequence,measurement,setting,value
GAACTT,binding signal,FLI1,"1.68 fold enrichment (6-mer frequency, TF over GST control)"
same,binding signal,ELK1,"1.65 fold enrichment (6-mer frequency, TF over GST control)"
same,binding signal,GABPA,"1.62 fold enrichment (6-mer frequency, TF over GST control)"
same,binding signal,ERG,"1.58 fold enrichment (6-mer frequency, TF over GST control)"
same,binding signal,ELF1,"1.7 fold enrichment (6-mer frequency, TF over GST control)"
same,binding signal,EHF,"1.59 fold enrichment (6-mer frequency, TF over GST control)"
same,binding signal,SPI1,"1.74 fold enrichment (6-mer frequency, TF over GST control)"
same,binding signal,SPIB,"1.69 fold enrichment (6-mer frequency, TF over GST control)"
same,binding signal,ELK3,"1.7 fold enrichment (6-mer frequency, TF over GST control)"
same,binding signal,FEV,"1.72 fold enrichment (6-mer frequency, TF over GST control)"
same,binding signal,ETV5,"1.66 fold enrichment (6-mer frequency, TF over GST control)"
same,binding signal,HSF1,"2.03 fold enrichment (6-mer frequency, TF over GST control)"
same,binding signal,SPIC,"1.71 fold enrichment (6-mer frequency, TF over GST control)"
same,binding signal,ELF4,"1.52 fold enrichment (6-mer frequency, TF over GST control)"
same,binding signal,ELK4,"1.48 fold enrichment (6-mer frequency, TF over GST control)"
same,binding signal,ETV2,"1.44 fold enrichment (6-mer frequency, TF over GST control)"
same,binding signal,ELF3,"1.5 fold enrichment (6-mer frequency, TF over GST control)"
same,binding signal,CRX,"1.32 fold enrichment (6-mer frequency, TF over GST control)"
same,binding signal,ETV1,"1.68 fold enrichment (6-mer frequency, TF over GST control)"
